Measurements reported in PubChem BioAssay (NCI).
“And” between values parts separate entries of the source, which are not always exact repeats. Equal values may be shown once. Compounds without any hit were thinned out: in the full panel of roughly 83,000, 20% have a hit.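 Percent growth is the endpoint: 0 to 100 indicates growth inhibition (40 means 60% inhibition), 0 means no net growth, and negative values indicate cell death.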 The source made the active and inactive calls. The calls were made as follows: active = growth percent below 10; inactive = the rest.

How the values were obtained:
Experiment in all cases: NCI-60 one-dose screen, 48 h (100 = growth as untreated, 0 = no growth, -100 = all killed)
Conditions in all cases: 10 µM unless noted
[1] = tested on: NCI-H23 lung
[2] = tested on: NCI-H226 lung
[3] = tested on: NCI-H322M lung
[4] = tested on: HOP-62 NSCLC
[5] = tested on: NCI-H460 lung
[6] = tested on: HOP-92 NSCLC
[7] = tested on: NCI-H522 lung
[8] = tested on: A549/ATCC NSCLC
[9] = tested on: 786-0 renal
[10] = tested on: COLO 205 colon
[11] = tested on: DU-145 prostate
[12] = tested on: K-562 leukemia
[13] = tested on: MALME-3M melanoma
[14] = tested on: MDA-MB-231 breast
[15] = tested on: RXF 393 renal
[16] = tested on: SF-268 CNS
[17] = tested on: SF-295 CNS
[18] = tested on: SF-539 CNS
[19] = tested on: UACC-257 melanoma
[20] = tested on: M14 melanoma

Which results are given for `N#CSCC(=O)c1ccc(Cl)cc1`?
growth [1]: 9.41% (active); growth [2]: 65.8% (inactive); growth [3]: 71.7% (inactive); growth [4]: 45.1% (inactive); growth [5]: 33.5% (inactive); growth [6]: -3.98% (active); growth [7]: 50.6% (inactive); growth [8]: 87.1% (inactive); growth [9]: 22.3% (inactive); growth [10]: 90.3% (inactive); growth [11]: 30.2% (inactive); growth [12]: 44.4% (inactive); growth [13]: 54.8% (inactive); growth [14]: 34.4% (inactive); growth [15]: 25.6% (inactive); growth [16]: 34.6% (inactive); growth [17]: 49.4% (inactive); growth [18]: 22.2% (inactive); growth [19]: 82.3% (inactive); growth [20]: 2.91% (active)

Which growth [1] does the source give for `O[C@H]1[C@H]2c3cc4c(cc3CN3CCC(=C[C@@H]1O)[C@H]23)OCO4` here?
Its growth is 15.3% (inactive).

What about the growth [2] of the same molecule?
The growth was 15.3% (inactive).

And the growth [3]?
Its growth is 18.5% (inactive).

And the growth [4]?
Its growth is 26.5% (inactive).

And the growth [5]?
The growth was 18.4% (inactive).

And the growth [6]?
Its growth is -3.91% (active).

And the growth [7]?
Its growth is 25% (inactive).

And the growth [8]?
Its growth is 19.1% (inactive).

What about the growth [9] of the same molecule?
Its growth is 31.9% (inactive).

And the growth [10]?
The growth was 9.67% (active).

And the growth [11]?
Its growth is 9.62% (active).

What about the growth [12] of the same molecule?
Its growth is 21.4% (inactive).

What about the growth [13] of the same molecule?
Its growth is 41.9% (inactive).

What about the growth [14] of the same molecule?
The growth was 39.6% (inactive).

What about the growth [15] of the same molecule?
Its growth is 19% (inactive).

And the growth [16]?
The growth was 24.4% (inactive).

What about the growth [17] of the same molecule?
The growth was 34% (inactive).

And the growth [18]?
The growth was 14% (inactive).

What about the growth [19] of the same molecule?
The growth was 45.7% (inactive).

What about the growth [20] of the same molecule?
The growth was 15.9% (inactive).

How did the growth [1] turn out when `COC(=O)[C@@]12OC[C@]34[C@H]([C@@H](O)[C@@H]1O)[C@@]1(C)[C@H](O)C(=O)C=C(C)[C@@H]1C[C@H]3OC(=O)C(OC(C)=O)[C@@H]24` (stereo not given in full) was run?
Its growth is -48.7% (active).

And the growth [2]?
Its growth is -65.4% (active).

What about the growth [3] of the same molecule?
The growth was -28.9% (active).

What about the growth [4] of the same molecule?
The growth was -30.7% (active).

What about the growth [5] of the same molecule?
The growth was -43.4% (active).

What about the growth [6] of the same molecule?
The growth was -44.2% (active).

What about the growth [7] of the same molecule?
Its growth is -60.1% (active).

What about the growth [8] of the same molecule?
The growth was -19.4% (active).

What about the growth [9] of the same molecule?
The growth was -38.9% (active).

What about the growth [10] of the same molecule?
Its growth is -64.3% (active).

What about the growth [11] of the same molecule?
Its growth is -64.4% (active).

And the growth [12]?
Its growth is -60% (active).

And the growth [13]?
The growth was -70.1% (active).

What about the growth [14] of the same molecule?
The growth was -39.5% (active).

What about the growth [15] of the same molecule?
The growth was -63.6% (active).

What about the growth [16] of the same molecule?
Its growth is -31.2% (active).

What about the growth [17] of the same molecule?
Its growth is -53.9% (active).

What about the growth [18] of the same molecule?
Its growth is -36.7% (active).

And the growth [19]?
The growth was -54.4% (active).

And the growth [20]?
Its growth is -84.9% (active).

Which growth [1] does the source give for `O=C(CC1(O)C(=O)Nc2c(Cl)ccc(Cl)c21)c1ccc(Cl)cc1Cl` (stereo not given) here?
Its growth is 101% (inactive).

And the growth [2]?
The growth was 97.6% (inactive).

What about the growth [3] of the same molecule?
Its growth is 108% (inactive).

And the growth [4]?
The growth was 70.2% (inactive).

What about the growth [5] of the same molecule?
The growth was 108% (inactive).

And the growth [6]?
The growth was 92.5% (inactive).

What about the growth [7] of the same molecule?
The growth was 76.2% (inactive).

And the growth [8]?
The growth was 91.4% (inactive).

And the growth [9]?
The growth was 102% (inactive).

And the growth [10]?
Its growth is 97.5% (inactive).

What about the growth [11] of the same molecule?
Its growth is 103% (inactive).

And the growth [12]?
The growth was 93.6% (inactive).

And the growth [13]?
The growth was 100% (inactive).

And the growth [14]?
Its growth is 109% (inactive).

What about the growth [15] of the same molecule?
The growth was 94.5% (inactive).

What about the growth [16] of the same molecule?
Its growth is 97.4% (inactive).

And the growth [17]?
The growth was 100% (inactive).

And the growth [18]?
Its growth is 103% (inactive).

And the growth [19]?
The growth was 78.8% (inactive).

What about the growth [20] of the same molecule?
The growth was 89.2% (inactive).

For `Cc1ccc(N=C=C(c2ccccc2)c2ccccc2)cc1`, which growth [1] is on record?
The growth was 81% (inactive).

What about the growth [2] of the same molecule?
The growth was 90.3% (inactive).

And the growth [3]?
Its growth is 98.1% (inactive).

What about the growth [4] of the same molecule?
The growth was 104% (inactive).

What about the growth [5] of the same molecule?
The growth was 97.3% (inactive).

And the growth [6]?
The growth was 79.2% (inactive).

And the growth [7]?
Its growth is 76% (inactive).

And the growth [8]?
Its growth is 97.5% (inactive).

And the growth [9]?
Its growth is 70.1% (inactive).

And the growth [10]?
Its growth is 114% (inactive).

What about the growth [11] of the same molecule?
Its growth is 108% (inactive).

What about the growth [12] of the same molecule?
Its growth is 8.39% (active).

And the growth [13]?
The growth was 95% (inactive).

What about the growth [14] of the same molecule?
The growth was 83.3% (inactive).

What about the growth [15] of the same molecule?
Its growth is 92.5% (inactive).

And the growth [16]?
Its growth is 93.5% (inactive).

What about the growth [17] of the same molecule?
Its growth is 98% (inactive).

And the growth [18]?
The growth was 91% (inactive).

And the growth [19]?
The growth was 89.1% (inactive).

And the growth [20]?
The growth was -7.3% (active).

For `CCC(CC)COC(=O)c1ccc(O)c(O)c1`, which growth [1] is on record?
Its growth is 81% (inactive).

And the growth [2]?
Its growth is 63.9% (inactive).

And the growth [3]?
The growth was 85.3% (inactive).

And the growth [4]?
The growth was 50.3% (inactive).

What about the growth [5] of the same molecule?
Its growth is 73.8% (inactive).

And the growth [6]?
The growth was 31.1% (inactive).

What about the growth [7] of the same molecule?
The growth was -5.6% (active).

What about the growth [8] of the same molecule?
Its growth is 52% (inactive).

What about the growth [9] of the same molecule?
Its growth is 78.5% (inactive).

And the growth [10]?
Its growth is 95.7% (inactive).

And the growth [11]?
Its growth is 73.4% (inactive).

What about the growth [12] of the same molecule?
Its growth is 102% (inactive).

And the growth [13]?
Its growth is 54.8% (inactive).

And the growth [14]?
The growth was 48.9% (inactive).

What about the growth [15] of the same molecule?
The growth was 65.7% (inactive).

What about the growth [16] of the same molecule?
The growth was 57.8% (inactive).

What about the growth [17] of the same molecule?
Its growth is 90.1% (inactive).

And the growth [18]?
The growth was 34% (inactive).

What about the growth [19] of the same molecule?
The growth was 86.4% (inactive).

And the growth [20]?
Its growth is 86.1% (inactive).

How did the growth [1] turn out when `COC(=O)Nc1nc2ccc(C(=O)c3ccccc3)cc2[nH]1` was run?
Its growth is 33.8% (inactive) and 19.3% (inactive) and 32.4% (inactive).

What about the growth [2] of the same molecule?
Its growth is 50.9% (inactive) and 80.4% (inactive) and 109% (inactive).

And the growth [3]?
The growth was 56.9% (inactive) and 66.1% (inactive) and 44.1% (inactive).

What about the growth [4] of the same molecule?
Its growth is 30.4% (inactive) and 21.9% (inactive) and 49.2% (inactive).

What about the growth [5] of the same molecule?
Its growth is 6.48% (active) and 1.24% (active) and -0.135% (active).

And the growth [6]?
The growth was 65.7% (inactive) and 41.8% (inactive) and 35.3% (inactive).

And the growth [7]?
Its growth is -11.7% (active) and -16.9% (active) and -32.5% (active).

And the growth [8]?
The growth was 20.8% (inactive) and 22.2% (inactive) and 17.2% (inactive).

And the growth [9]?
Its growth is 19.8% (inactive) and 23.6% (inactive) and 31.9% (inactive).

What about the growth [10] of the same molecule?
The growth was 0.824% (active) and -17.1% (active) and -22.8% (active).

What about the growth [11] of the same molecule?
The growth was 26.8% (inactive) and -20.2% (active) and -19.3% (active).

What about the growth [12] of the same molecule?
The growth was 6.5% (active) and 4.72% (active) and 4.39% (active).

And the growth [13]?
Its growth is 26.5% (inactive) and 58.6% (inactive) and 54.1% (inactive).

What about the growth [14] of the same molecule?
Its growth is 51.3% (inactive) and 25.5% (inactive) and 38% (inactive).

What about the growth [15] of the same molecule?
Its growth is -12.3% (active) and -5.96% (active).

What about the growth [16] of the same molecule?
The growth was 53.7% (inactive) and 21.3% (inactive) and 27.4% (inactive).

And the growth [17]?
The growth was 0.877% (active) and -10.3% (active) and -13.1% (active).

What about the growth [18] of the same molecule?
Its growth is 2.99% (active) and -28.1% (active) and -34% (active).

What about the growth [19] of the same molecule?
The growth was 61% (inactive) and 77.2% (inactive) and 69.8% (inactive).

And the growth [20]?
Its growth is -24.2% (active) and 0.911% (active) and 20.7% (inactive).
